Compound activity as filed in PubChem BioAssay.
The list is a sample of the results.
aSyn 5UTR act = Activators via SNCA 5'UTR binding, MLPCN; alpha-synuclein 5'UTR reporter, activators screen; activity score, % (tested at 7.5 µM), hits read low; 300,000 compounds, 7.1% hits; AID 1814; in the data active = activity score below about -60%
An asterisk follows results filed as active.

SMILES	aSyn 5UTR act
Cc1nnc(NC(=O)Nc2cccc(Cl)c2)s1	-122.5*
CCC(=O)NC(=S)Nc1ccc(N2CCOCC2)cc1	-81.8*
Oc1ccc(/C=N/Nc2ccnc3cc(Cl)ccc23)cc1O	-78.5*
CC(C)OC(=O)Cc1nc2sc(-c3ccccc3)cc2c(=O)[nH]1	-86.7*
Cc1cccc(Nc2nc(N)nc(CSc3nccn3C)n2)c1	-99.5*
O=[N+]([O-])c1cccc(/C=N/N2CCN(c3ccccn3)CC2)c1	-99.1*
COc1ccc(NC(=O)c2ccc3c(c2)OCCO3)cc1OC	-103.9*
C=CCSc1ncc(-c2ccccc2)cn1	-159.7*
COc1ccc(-n2nc3cc(C)c(NC(=O)c4cccnc4)cc3n2)cc1	-82.5*
Cc1occc1C(=O)NNC(=O)c1ccccc1C(=O)O	-73.9*
O=C(NC(=S)NCCc1ccccn1)c1ccccc1	-106.2*
Cc1ccc(Nc2cc(-n3cccn3)ncn2)c(C)c1	-170.1*
COc1cccc(-c2nc(N3CCN(C)CC3)c3ccccc3n2)c1O	-165.0*
C/C(=N\NC(=O)c1ccccc1F)c1cccc(NC(=O)c2ccccc2)c1	-94.0*
O=C(NC1CCCCCC1)c1c(O)c2ccccc2[nH]c1=O	-131.7*
O=C(Nc1ncccc1Cl)c1cc2ccccc2o1	-74.0*
Brc1ccc(-c2cnc(-c3cccs3)o2)cc1	-170.9*
CCN1/C(=C\C(=S)Nc2ccccc2)Sc2ccccc21	-143.6*
CCOC(=O)C1(C)C=C(Nc2cccc(OC)c2)C(=O)N1c1ccccc1 (stereo not drawn)	-79.0*
Clc1cccc(Nc2nc(-c3ccncc3)cs2)c1	-159.3*
Cc1ccc(C(=O)Cn2nnc3ccccc32)cc1	-161.4*
CC1CCN(C(=O)Cn2nnc(-c3cccs3)n2)CC1	-131.4*
CCC(C)OC(=O)n1ccc(C(=O)Nc2nccs2)n1 (stereo not drawn)	-68.9*
COc1ncnc2c1cnn2-c1ccccc1	-67.4*
Cc1nc(N)sc1-c1csc(Nc2ccccn2)n1	-168.4*
SMILES	aSyn 5UTR act
COC(=O)c1ccc(/C=C(\C#N)c2ccccn2)cc1	-131.8*
O=C(O)CCCC(=O)Nc1ccc(OCc2nc3ccccc3s2)cc1	-67.4*
Oc1[nH]c2ccccc2c1N=Nc1ccccc1F	-356.9*
Fc1ccc(-c2ccc(Nc3cccc(F)c3)nn2)cc1	-131.4*
S=C(Nc1ccccc1)N1N=CCC1c1ccccc1 (stereo not drawn)	-152.6*
O=C(CCCC(=O)N1CCN(c2ccccc2F)CC1)c1ccccc1	-75.7*
S=C(Nc1ccccc1)Nc1cccc(Cl)c1Cl	-67.1*
O=C(NC(Nc1nc2ccc([N+](=O)[O-])cc2s1)(C(F)(F)F)C(F)(F)F)c1ccccc1Cl	85.7
CCOc1ccc(/C=N/n2cc(-c3ccccc3)[nH]c2=S)cc1	-64.8*
COc1ccc(Cc2nnc(-c3ccccc3)o2)cc1	-94.1*
O=C(O)c1cccc(N/N=C/C2=C(Cl)c3cc(Cl)ccc3SC2)c1	-102.5*
CC(=O)c1cccc(NC(=O)COC(=O)c2ccccc2C)c1	-101.2*
O=C(/C=C/c1ccc(Cl)cc1Cl)N1CCc2ccccc21	-192.4*
CC1(C)Cc2nc3sc(C(=O)NCCCO)c(N)c3cc2CS1	-92.3*
Cc1ccc(NC(=O)c2ccc3nc[nH]c3c2)nc1	-95.8*
O=C(/C=C/c1ccc(F)cc1)NC(=S)N1CCN(c2ccccn2)CC1	-84.6*
CC1=CC(=C2C(=O)c3ccccc3C2=O)C=C(C)N1Cc1ccco1	-216.7*
Cc1cc(C(=O)CN2C(=O)NC(CC(C)C)C2=O)c(C)n1-c1ccccc1F (stereo not drawn)	-148.4*
O=C(NCc1cccs1)c1cc2c(s1)-c1ccccc1OC2	-89.8*
O=C(CSc1nnc2c(n1)[nH]c1ccccc12)Nc1ccc2c(c1)OCO2	-79.8*
CCOC(=O)Nc1nnc(-c2cccc(OC)c2)s1	-82.9*
Cc1ccc(NC(=O)COc2ccc3c(c2)CCC3)nc1	-98.0*
CCC(=O)NC(c1ccc(OC)c(OC)c1)c1cc(Cl)c2cccnc2c1O (stereo not drawn)	111.1
Cc1ccc(N2CN=C(c3ccccc3)NC2=S)cc1	-113.4*
CCc1ccc2[nH]c(C(=O)Nc3ccc(Br)c(C)n3)cc2c1	-146.2*
SMILES	aSyn 5UTR act
Cc1ccc(/C=N\NC(=O)c2csnn2)cc1	-69.3*
O=C(NCCc1ccc(F)cc1)Nc1ccc2c(c1)OCO2	-138.9*
Cc1ccc(NC(=O)CNC(C)c2ccccc2)cc1 (stereo not drawn)	-73.5*
O=C(N/N=C/c1ccc2c(c1)OCO2)c1cccs1	-134.6*
O=[N+]([O-])c1ccc(-c2ccc(/C=N/O)o2)cc1	-95.3*
CC(C)(C)c1ccc(NC(=O)Nc2ccc(OCC(=O)N3CCOCC3)cc2)cc1	-72.3*
N#Cc1c(NC(=O)C2CCCO2)sc2c1CCCCCC2 (stereo not drawn)	-97.5*
N#C/C(=C\C=C\c1ccccc1)C(=O)NCc1ccco1	-63.1*
C(C#CCCCCCCCCC[n+]1ccccc1)#CCCCCCCCCC[n+]1ccccc1	73.3
Cc1cnc(NC(=O)C2CCC(C(C)(C)C)CC2)s1 (stereo not drawn)	-63.5*
CC(=O)Nc1ccc(-n2cc(-c3ccccc3)[nH]c2=S)cc1	-80.8*
COCc1cccc(NC(=O)CCc2ccccc2)c1	-99.4*
